PubChem BioAssay
Inconclusive results are not listed. For some assays here: Entries with a potency or affinity are not part of this list. Activity calls are given as the source filed them. Unless noted, no stated cut-off is given here; in the data, active means fluorescence slope change above about 50%; inconclusive means mostly about 31% to 49%; inactive means weaker than that.

How the values were obtained:
[1] = suppressors of polyQ aggregation in yeast, 75Q-TubU reporter (AID 1593); settings: Yeast 75Q polyglutamine aggregation reporter
[2] = rescue of polyQ-huntingtin neuronal dysfunction in worms, whole organism, C. elegans mechanosensory neurons, N-terminal huntingtin (AID 1599); settings: touch response, stronger effect = higher value
[3] = inhibitors of mitochondrial cytochrome c release, biochemical, purified mitochondria (AID 1603); settings: stronger effect = lower value;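 further: mouse liver mitochondria challenged with calcium chloride; signal normalized to the plate average as 100%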
[4] = inhibitors of polyQ protein aggregation (AID 1604); settings: polyglutamine-induced protein aggregation inhibition assay; stronger effect = higher value; tested at 2.5 µM
[5] = enhancers of glutamate uptake in motor neurons, MN-1 cell line (AID 1612); settings: MN-1 motor neuron cells, stronger effect = higher value;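 further: tested at 1 µM final; 0% = mean of DMSO vehicle wells on each plate; positive means more glutamate uptake than control and negative means less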
[6] = suppressors of polyglutamine aggregation in yeast, 75Q-TubH (AID 1616); settings: S. cerevisiae 75Q-TubH polyglutamine aggregation suppression; stronger effect = higher value
[7] = molecular target: ATP-dependent translocase ABCB1 (Homo sapiens) (UniProt P08183); test: MDR1 (ABCB1) efflux transporter inhibition, cell-based (AID 377); settings: MDR1-expressing cells, fluorescent substrate accumulation slope; stronger effect = higher value; concentration not given here
ATP-dependent translocase ABCB1 (Homo sapiens), sequence (P08183 whole entry, looked up): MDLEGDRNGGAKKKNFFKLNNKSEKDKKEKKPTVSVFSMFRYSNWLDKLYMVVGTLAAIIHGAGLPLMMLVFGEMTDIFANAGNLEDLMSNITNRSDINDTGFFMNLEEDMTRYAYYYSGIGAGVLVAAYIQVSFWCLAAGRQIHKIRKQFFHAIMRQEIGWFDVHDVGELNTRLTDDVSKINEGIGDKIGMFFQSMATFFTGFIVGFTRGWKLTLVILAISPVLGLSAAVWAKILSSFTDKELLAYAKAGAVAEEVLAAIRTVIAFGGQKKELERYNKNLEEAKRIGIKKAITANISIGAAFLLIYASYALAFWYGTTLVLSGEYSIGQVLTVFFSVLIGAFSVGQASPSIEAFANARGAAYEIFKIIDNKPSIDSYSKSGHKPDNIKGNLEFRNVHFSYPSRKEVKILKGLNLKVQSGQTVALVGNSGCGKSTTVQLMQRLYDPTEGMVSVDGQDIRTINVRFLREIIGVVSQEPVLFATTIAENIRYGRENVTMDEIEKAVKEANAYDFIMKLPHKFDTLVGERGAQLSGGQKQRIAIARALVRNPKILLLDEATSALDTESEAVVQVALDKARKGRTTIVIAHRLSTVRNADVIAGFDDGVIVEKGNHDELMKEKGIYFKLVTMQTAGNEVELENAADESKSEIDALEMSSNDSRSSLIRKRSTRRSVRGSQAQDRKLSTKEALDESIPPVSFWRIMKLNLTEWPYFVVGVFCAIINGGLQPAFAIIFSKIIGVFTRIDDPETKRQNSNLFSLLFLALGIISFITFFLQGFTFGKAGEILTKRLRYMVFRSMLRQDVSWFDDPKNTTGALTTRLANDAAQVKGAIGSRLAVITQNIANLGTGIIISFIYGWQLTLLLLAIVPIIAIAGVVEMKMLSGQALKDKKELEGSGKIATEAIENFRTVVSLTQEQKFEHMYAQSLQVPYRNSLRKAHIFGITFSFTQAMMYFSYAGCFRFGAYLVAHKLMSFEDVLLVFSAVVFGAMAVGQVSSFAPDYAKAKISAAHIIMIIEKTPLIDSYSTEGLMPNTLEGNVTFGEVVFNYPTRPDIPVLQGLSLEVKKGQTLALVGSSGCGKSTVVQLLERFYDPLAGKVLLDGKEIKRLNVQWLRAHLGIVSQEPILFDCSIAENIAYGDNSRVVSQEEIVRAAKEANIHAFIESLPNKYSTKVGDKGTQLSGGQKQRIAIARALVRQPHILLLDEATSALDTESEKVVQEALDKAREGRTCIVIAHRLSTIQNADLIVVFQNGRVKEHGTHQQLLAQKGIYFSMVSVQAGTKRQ

[8] = molecular target: NAD(+) hydrolase SARM1 (Homo sapiens) (UniProt Q6SZW1); test: SARM1 TIR NADase inhibitors, cell lysate, NAD-Glo luminescence (AID 1508614;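 active means compound whose remaining NAD level is above about 45 nM, limit read from the data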); settings: SAM-TIR HEK293T lysate NADase, at 1 µM, stronger effect = higher value
NAD(+) hydrolase SARM1 (Homo sapiens), sequence (Q6SZW1 whole entry, looked up): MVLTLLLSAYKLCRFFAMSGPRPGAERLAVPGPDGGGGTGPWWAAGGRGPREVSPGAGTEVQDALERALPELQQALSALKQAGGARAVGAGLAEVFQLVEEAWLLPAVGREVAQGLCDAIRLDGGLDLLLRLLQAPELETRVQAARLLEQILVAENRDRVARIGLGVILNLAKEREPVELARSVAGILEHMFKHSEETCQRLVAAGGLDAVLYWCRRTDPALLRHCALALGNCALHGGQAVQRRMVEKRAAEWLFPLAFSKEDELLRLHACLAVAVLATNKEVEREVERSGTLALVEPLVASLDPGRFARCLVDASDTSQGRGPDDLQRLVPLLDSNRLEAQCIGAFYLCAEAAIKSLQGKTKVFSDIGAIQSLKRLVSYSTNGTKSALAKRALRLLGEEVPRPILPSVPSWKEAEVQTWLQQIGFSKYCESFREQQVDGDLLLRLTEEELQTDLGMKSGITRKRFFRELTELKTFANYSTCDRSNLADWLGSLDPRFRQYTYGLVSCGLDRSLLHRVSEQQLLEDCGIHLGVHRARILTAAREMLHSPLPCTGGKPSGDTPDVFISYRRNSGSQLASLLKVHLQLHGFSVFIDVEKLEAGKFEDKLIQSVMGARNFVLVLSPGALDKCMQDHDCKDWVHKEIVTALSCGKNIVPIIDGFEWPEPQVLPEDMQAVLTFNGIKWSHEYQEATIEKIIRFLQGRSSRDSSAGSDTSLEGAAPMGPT

SMILES	score [1]	rescue above control [2]	cytochrome c release ratio [3]	inhibition of aggregation [4] [%]	glutamate uptake change [5] [%]	aggregation suppression score [6]	fluorescence slope change [7]	remaining NAD [8]
N.N.O=C(O)C1(C(=O)O)CCC1.[Pt]	1.14	12.6	0.66	37.7	-9.42	1.13	–	–
CN1CCc2cccc3c2[C@H]1Cc1ccc(O)c(O)c1-3	–	–	–	–	–	–	65.8% (active)	53 nM (active)
